This note sets out measurements from PubChem BioAssay AID504374 (National Center for Advancing Translational Sciences (NCATS), 2011).

Molecules are shown by their SMILES. The campaign covered roughly 1,500 compounds. About 100 (6.7%) were called active. Roughly 7% stayed inconclusive and do not appear here. The call rests on the fitted dose curve; in most records, active means well fitted inhibition curve with a large enough effect; inconclusive means small, poorly fitted or top-dose-only effect, or effect the other way; inactive means flat fitted curve, though single readings scatter. What follows is part of a selection rich in actives, with near analogues and random picks from the rest. A call without a number means that no potency is given here.
Potency means the concentration at half of the fitted maximal effect.

For this assay, the target named is Runt-related transcription factor 1 (Homo sapiens) + Core-binding factor subunit beta (Homo sapiens) (UniProt Q01196+Q13951). Nature of the assay: qHTS Assay for Compounds Blocking the Interaction Between CBF-beta and RUNX1 for the Treatment of Acute Myeloid Leukemia: Hit Validation. Further: nearly all actives have a fitted effect of over 60% in size. Particulars: AlphaScreen CBFb-His/RUNX1-biotin binding; series mostly up to 59.8 µM. An excerpt: NIH Chemical Genomics Center [NCGC]
Runt-related transcription factor 1 (Homo sapiens) + Core-binding factor subunit beta (Homo sapiens), sequence (Q01196 whole entry, looked up): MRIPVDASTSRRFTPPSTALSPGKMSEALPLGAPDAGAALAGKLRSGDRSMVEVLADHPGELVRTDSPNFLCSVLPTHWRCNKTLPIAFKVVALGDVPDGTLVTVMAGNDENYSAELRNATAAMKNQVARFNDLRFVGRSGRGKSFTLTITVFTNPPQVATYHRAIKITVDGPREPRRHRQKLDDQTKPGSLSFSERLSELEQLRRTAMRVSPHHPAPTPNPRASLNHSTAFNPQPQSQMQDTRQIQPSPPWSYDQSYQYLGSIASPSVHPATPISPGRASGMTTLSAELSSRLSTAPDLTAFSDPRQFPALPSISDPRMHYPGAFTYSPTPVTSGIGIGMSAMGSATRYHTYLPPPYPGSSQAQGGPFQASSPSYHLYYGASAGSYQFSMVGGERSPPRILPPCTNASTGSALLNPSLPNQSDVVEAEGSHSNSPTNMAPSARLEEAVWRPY
Runt-related transcription factor 1 (Homo sapiens) + Core-binding factor subunit beta (Homo sapiens), sequence (Q13951 whole entry, looked up): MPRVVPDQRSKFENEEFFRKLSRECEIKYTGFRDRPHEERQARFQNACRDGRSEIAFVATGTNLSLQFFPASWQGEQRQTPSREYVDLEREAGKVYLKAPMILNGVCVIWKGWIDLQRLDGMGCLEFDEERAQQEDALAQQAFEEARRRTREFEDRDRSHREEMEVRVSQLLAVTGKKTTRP
NIH Molecular Libraries Probe Production centers Network [MLPCN]
Assay Submitter (PI): Paul Liu
Core Binding Factor (CBF) abnormalities are associated with 20-25% of all acute myeloid leukemias (AML), of which 5-10% are further sub classified as acute myelomonocytic leukemia with eosinophilia, also known as M4Eo in the FAB classification scheme. This subtype of leukemia is usually associated with chromosome 16 inversion (p13:q22). Chromosome 16 inversion results in formation of the fusion oncogene CBFB-MYH11, which encodes the fusion protein CBF-beta-SMMHC.
It has been hypothesized that the interference of CBF-beta and RUNX1 binding could have therapeutic implications for patients with CBF mediated leukemias. We developed a CBF-beta and RUNX1 binding assay in AlphaScreenTM format and optimized it for high throughput screening to search for inhibitors. The goal of this project is to screen MLPCN's compound collection (MLSMR) for identifying the inhibitors of the interaction between CBF-beta and RUNX1 proteins as research probes. If these probes work well in the animal models, the ultimate goal of this project is to development a new drug treatment for this disease.
This assay can not be used to assess how apparent inhibitors interfere with protein binding, and whether inhibitors specifically bind to either protein. Disruption of this protein-protein interaction, through any mechanism, is the intended target activity.
The present data set was run to confirm the activity of hits from the primary screen.
NCGC Assay Protocol Summary:
Step, Parameter, Description
(1) Reagent, 3 uL CBFb-His/RUNX1-biotin mix incubated together for 20 minutes at room temperature (30 nM each)
(2) Compound or control, 23 nL compound stock solution
(3) Incubation, 15 minutes at Room temperature
(4) Reagent, 1 uL 50 ng each of beads (Nickel beads and streptavidin beads)
(5) Incubation, 90 minutes at Room temperature
(6) Detection, Excitation=365 nm Emission=440 nm, Envision reader in AlphaScreenTM mode
Keywords: MLSMR, MLPCN, NIH Roadmap, qHTS, NCGC, Core binding factor, CBF, CBF-beta, Acute myeloid leukemia
On the technique in general: In qHTS, concentration-response curves come from the screen itself.
Turning to `Cc1ccc(C2N=C(N)Nc3nc(=O)c4ccccc4n32)cc1` (stereo not given), the Potency entry is “inactive”.
In the case of `COCc1cc(=O)n2[nH]c(-c3ccco3)cc2n1`, the Potency entry is “inactive”.
Take `CCCCNC(=O)Nc1ccccc1CC`: the Potency result was “inactive”.
The value for `COc1cccc2c1NC(C(=O)O)C1CC=CC21` (stereo not given) was 14.1 µM (active); that for `O=C(N/N=C/c1ccco1)c1cc(C2CC2)[nH]n1` was “inactive”.
Consider `Oc1ccc(/C=N/NC(=S)Nc2cccnc2)c(O)c1`, for which the Potency was 1.58 µM (active).
The value for `Cc1cc(N2CCOCC2)n2ncc(-c3ccc(Cl)cc3)c2n1` was “inactive”.
The value for `CC1CC(=O)Nc2ccccc2N1S(=O)(=O)c1ccc(Cl)cc1` (stereo not given) was “inactive”; that for `CCOc1ccc(/C=C2\CCc3ccccc3C2=O)cc1` was “inactive”.
`COc1ccc(/C(C)=N/NC(=O)CNC(=O)Cc2ccccc2)c(OC)c1`: the Potency result was “inactive”.
The value for `CC(C)(C)OC(=O)N1CCC[C@H]1c1nnc(SCc2ccccc2)o1` was “inactive”.
Under `COCCCN1CCN(C2Cc3ccccc3Sc3ccc(Cl)cc32)CC1` (stereo not given) stands 12.2 µM (active); under `CCNC(=O)NC(=O)c1csc([N+](=O)[O-])c1`, “inactive”.
Under `C/C(=N\Nc1ccc(C#N)cc1[N+](=O)[O-])c1ccc(O)cc1` stands “inactive”; under `CCc1ccccc1NC(=S)N(CCN(C)C)C(C)c1ccccn1` (stereo not given), 6.12 µM (active); under `Clc1ccc(Nc2ccc(Cl)nn2)cc1`, “inactive”.
With `COc1ccc(NC(=O)CSc2ccc(-c3ccccn3)nn2)cc1OC`, the Potency was 4.47 µM (active).
In the case of `O=C(O)c1ccccc1N/N=C/c1cc(Br)cc(Br)c1O`, the Potency result is “inactive”.
Under `O=C(/C=C/c1ccccc1)Nc1cccnc1Oc1ccccc1F` stands “inactive”; under `Cn1c(=O)c2c(nc(N3CCOCC3)n2C/C=C/c2ccccc2)n(C)c1=O`, “inactive”.
The value for `O=c1[nH]nc(N2CCOCC2)c(=O)[nH]1` was “inactive”; that for `CC(C)c1nc(C#N)c(NN)o1` was “inactive”.
The value for `COc1cccc(C2/C(=C(/O)c3ccccc3)C(=O)C(=O)N2Cc2ccco2)c1` (stereo not given) was “inactive”; that for `O=[N+]([O-])c1ccc2c(c1)S(=O)c1ccccc1-2` (stereo not given) was “inactive”.
For the molecule `CCCCCCC(=O)N(O)C1CC(=O)N(c2ccc(F)cc2)C1=O` (stereo not given), the Potency result is “inactive”.
Turning to `Cc1ccc(Cl)cc1NC(=S)NN`, the Potency result was “inactive”.
On to `Cc1nn(C)cc1/C=N/NC(=O)c1ccco1`, for which the Potency entry is “inactive”.
Turning to `Cc1ccccc1NC(=S)N(CCN(C)C)C(C)c1ccccn1` (stereo not given), the Potency was 4.86 µM (active).
In the case of `COc1cc(/C=N/n2c(-c3ccccc3)n[nH]c2=S)cc(OC)c1O`, the Potency entry is “inactive”.
The value for `COc1ccc(Nc2cc(=O)n(-c3ccccc3)c3c2c(=O)n(C)c(=O)n3C)cc1` was “inactive”.
Under `OCc1ncc(-c2ccccc2)s1` stands “inactive”; under `Nc1ccc(N)c(C(=O)O)c1`, 0.794 µM (active).
The value for `Cc1onc(-c2c(Cl)cccc2Cl)c1C(=O)Nc1nc(C(C)(C)C)cs1` was “inactive”; that for `CCCCNC(=O)Nc1ncn[nH]1` was “inactive”; that for `Cc1cccc(-c2n[nH]c(=S)n2/N=C/c2cccs2)c1` was “inactive”.
In the case of `CN1CCN(c2nnc(-c3ccccc3)c(-c3ccccc3)n2)CC1`, the Potency result is “inactive”.
In the case of `O=C(CCCCCCCCCCC(=O)NCc1cccnc1)NCc1cccnc1`, the Potency result was “inactive”.
Turning to `CC(C)(C)NC(=O)NCCc1ccccc1`, the Potency result was “inactive”.
Under `CCOc1ccc(OCc2ccc(C(=O)NN)o2)cc1` stands “inactive”.
The value for `COCc1cc(=O)[nH]c2c1c(-c1ccccc1)nn2C` was “inactive”.
Under `CCCOc1ccc(-c2nc(-c3ccc([N+](=O)[O-])cc3)cs2)cc1` stands “inactive”.
With `O=C(c1ccccc1)c1ccc2c(c1)OCCCO2`, the Potency result is “inactive”.
Take `CCC1(CC)Nc2ccccc2C(=O)N1c1ccc(OC)cc1`: the Potency result is “inactive”.
The value for `Cc1cc(=O)cc2oc3cc(N)c(-c4c(C)cc(O)cc4O)c(C)c3nc1-2` was 8.88 µM (active); that for `O=C(O[C@@H]1OC2COC(=O)c3cc(O)c(O)c(O)c3-c3c(cc(O)c(O)c3O)C(=O)O[C@@H]([C@H]1O)[C@@H]2O)c1cc(O)c(O)c(O)c1` was 0.224 µM (active); that for `CCCC(=O)NC(c1cccs1)c1cc([N+](=O)[O-])c2cccnc2c1O` (stereo not given) was 3.98 µM (active).
The value for `O=[N+]([O-])c1ccc(O)c(/C=N/NC2=NS(=O)(=O)c3ccccc32)c1` was 2.82 µM (active).
The value for `COC(=O)[C@H](CC(C)C)NC(=O)NCCC1=CCCCC1` was “inactive”; that for `Fc1ccc(-c2cc(-c3cccs3)cc(-c3ccccc3)n2)cc1` was “inactive”; that for `COC(=O)[C@H](CC(C)C)NC(=O)N1CCCCC1C` (stereo not given in full) was “inactive”.
For `c1ccc(-c2nnc(N3CCN(c4ccccc4)CC3)nc2-c2ccccc2)cc1`, the Potency result is “inactive”.
The value for `Cc1nn(-c2ccccc2)c(NC(=O)c2cccs2)c(-c2ccccc2Cl)c1=O` was “inactive”; that for `Cc1cc([N+](=O)[O-])nn1CC(=O)N/N=C/c1ccccc1F` was “inactive”; that for `Cc1ccc(/C=N/n2c(-c3ccncc3)n[nH]c2=S)s1` was “inactive”.
The value for `Cc1ccc(Cl)cc1NC(=S)N(CCN(C)C)C(C)c1ccccn1` (stereo not given) was 5.46 µM (active); that for `O=C(O)c1ccc(/C=N\Nc2ccc(S(=O)(=O)N3CCOCC3)cc2[N+](=O)[O-])cc1` was “inactive”.
Under `Cc1ccccc1NC(=S)Nc1ccccn1` stands “inactive”; under `CC(=O)c1c(C)nc(Nc2nc3ccccc3s2)nc1C`, “inactive”.
For the molecule `CC(C)(C)OC(=O)N[C@@H](Cc1ccccc1)c1nnc(SCC(N)=O)o1`, the Potency result is “inactive”.
The value for `O=C(OCC1OC(OC(=O)c2cc(O)c(O)c(OC(=O)c3cc(O)c(O)c(O)c3)c2)[C@@H](OC(=O)c2cc(O)c(O)c(OC(=O)c3cc(O)c(O)c(O)c3)c2)C(OC(=O)c2cc(O)c(O)c(OC(=O)c3cc(O)c(O)c(O)c3)c2)C1OC(=O)c1cc(O)c(O)c(OC(=O)c2cc(O)c(O)c(O)c2)c1)c1cc(O)c(O)c(OC(=O)c2cc(O)c(O)c(O)c2)c1` (stereo not given in full) was 0.398 µM (active); that for `O=C(N/N=C/c1ccccc1[N+](=O)[O-])c1cnccn1` was “inactive”.
The value for `Cc1cc(NC(=O)Nc2cc(Cl)ccc2C)no1` was “inactive”.
The value for `CCOC(=O)C(=CNNc1c(C)csc1C(=O)OC)C(=O)OCC` was “inactive”; that for `Cc1cccnc1NC(=O)c1csnn1` was “inactive”.
As to `O=C(N/N=C/c1ccc(Br)s1)c1ccco1`, the Potency result is “inactive”.
The value for `Cc1ccc(-c2c[n+](CC(=O)Nc3ccccc3C)c3n2CCC3)cc1` was “inactive”; that for `NC(=O)C1CCN(c2c([N+](=O)[O-])cc(C(F)(F)F)cc2[N+](=O)[O-])CC1` was “inactive”; that for `CCCC(=O)c1cc(O)c(O)cc1O` was 4.47 µM (active).
The value for `COc1ccc(C2=NOC(CNC(=O)c3ccccc3Br)C2)c(OC)c1` (stereo not given) was “inactive”.
Turning to `O=C1Nc2ccccc2C1(O)Cc1ccccn1` (stereo not given), the Potency result is “inactive”.
